The supplement of paper PMC10338343
± gives the standard deviation. In all, about 8,200 sequences were measured (“pre-steady-state target cleavage rate”: median about 0.024, highest 2% from about 1.3 on). This is one part of a sample in which the highest values are shown more often than they occur.

System: MIWI (PIWIL1) piRISC loaded with L1MC piRNA (30 nt)
Assay: pre-steady-state target cleavage rate (min^-1); MIWI and MILI are mouse PIWI proteins and EfPiwi is from a freshwater sponge; tags in brackets are library labels; higher = faster piRNA-guided slicing of the target
Settings: guide: L1MC piRNA 5'p-UAACUAAAUACUAUGCAAGCUGUAGGUCCU
Method in brief: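 The pre-steady-state cleavage rate came from a burst-and-steady-state fit to pooled data from three Cleave-'n-Seq trials, in which uncleaved targets were sequenced and normalised to depth and to weakly complementary targets. Each reaction held 0.1 nM transcribed, DNA-blocked target RNA library and 1 nM active affinity-purified piRISC carrying one synthetic guide, with or without 500 nM GTSF1 partner protein, in HEPES–potassium acetate buffer at 33 °C for 0–8 or 0–960 min. k3 was capped at 0.0001 min^-1.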

[1] = auxiliary factor: 500 nM mouse GTSF1
[2] = auxiliary factor: none (no GTSF1)

Row | Sequence | pre-steady-state target cleavage rate [1] | pre-steady-state target cleavage rate [2]
1 | AGGUCCAACAGCUUGCAUAGUAUUUAGUUA | 1.5 ± 0.04 | 0.0907 ± 0.014
2 | UCCUCCUACCAGCUUGCAUAGUAUUUAGUUA | 1.15 ± 0.055 | 0.0479 ± 0.011
3 | UGGAGCUACACCUUGCAUAGUAUUUAGUUA | 1.12 ± 0.051 | 0.0597 ± 0.0097
4 | UCCUGGAUCAGCUCUGCAUAGUAUUUAGUUA | 0.985 ± 0.054 | 0.0138 ± 0.0041
5 | UCCUGGAUGUCCUUGCAUAGUAUAUUAGUUA | 0.025 ± 0.0089 | –
6 | UCCUGGAACAGCUUGGAUAGUAUUUAGUUA | 1.18 ± 0.043 | 0.0808 ± 0.015
7 | UCCUGGAUGAGCUUGCAUAGUAAUUAGAUA | 0.136 ± 0.034 | 0.00679 ± 0.0036
8 | UCCUGCAACAGCUUGCUUAGUAUUUAGUUA | 1.4 ± 0.097 | 0.0478 ± 0.013
9 | UCCUCGAUCAGCUUGCAUAGUAUUUAGUAA | 1.06 ± 0.048 | 0.04 ± 0.0086
10 | UGCACCUACAGGUUGCAUAGUAUUUAGUUA | 0.859 ± 0.15 | 0.0244 ± 0.0052
11 | UGGACCUAGUGCUUGCAUAGUAUUUAGUUA | 0.979 ± 0.061 | 0.0419 ± 0.0095
12 | UCGACCUACAGCUUCCAUAGUAAUUAGUUA | 0.0526 ± 0.017 | –
13 | UCGACCUUCAGCUUCCAUAGUAUUUAGUUA | 0.0473 ± 0.011 | 0.00293 ± 0.0014
14 | UCCUGGAUGUCGUAGCAUAGUAUUUAGUUA | 0.0153 ± 0.005 | –
15 | UCCACCUACGGCUUGCAUAGUAUUUAGUUA | 0.921 ± 0.074 | 0.0494 ± 0.01
16 | UGGAGGUACAGCUUGCAUAGUAUUUUCAAA | 0.0674 ± 0.014 | 0.00316 ± 0.0017
17 | UCCUGCAACAGGUUGCAUAGUAUUUAGUUA | 1.11 ± 0.085 | 0.0208 ± 0.0052
18 | UCCUCGUACAGCUUGGAUAGUAUUUAGUUA | 1.22 ± 0.062 | 0.0636 ± 0.011
19 | UCGACCUUACAGCUUGCAUAGUAUUUAGUUA | 1.47 ± 0.057 | 0.091 ± 0.02
20 | UCCUGGAUCAGCCUGCAUAGUAUUUAGUUA | 1.02 ± 0.045 | 0.0431 ± 0.008
21 | UCCACCUAGAGCUAGCAUAGUAUUUAGUUA | 0.339 ± 0.042 | 0.0098 ± 0.0019
22 | UCCUGGAACUCGUUGCAUAGUAUUUAGUAA | 0.071 ± 0.011 | 0.00318 ± 0.0021
23 | UCCUGGAUGAGCUUGCUUAGUAUUUACUUA | 0.254 ± 0.042 | 0.0202 ± 0.005
24 | UGGACGAUCAGCUUGCAUAGUAUUUAGUAA | 0.953 ± 0.064 | 0.0656 ± 0.013
25 | AGCUGCUACAGCUUGCAUAGUAUUUAGUAA | 0.977 ± 0.11 | 0.0202 ± 0.0038
26 | UCCACCUACAGCUUGCAUAUUAUUUAGUUA | 1.01 ± 0.075 | 0.0312 ± 0.007

Row | Sequence | pre-steady-state target cleavage rate [1] | pre-steady-state target cleavage rate [2]
27 | UGGACCUACAGCAAGCAUAGUAUUUAGAAA | 0.271 ± 0.031 | –
28 | UCCACCUACAGCUUGCGAUAGUAUUUAGUUA | 0.0565 ± 0.018 | –
29 | UCCUGCUACAGCUACCAUAGUAUUUAGUUA | 0.337 ± 0.032 | –
30 | UCCACCUACACCAUGCAUAGUAUUUAGUUA | 0.719 ± 0.036 | 0.0161 ± 0.003
31 | UGGACCUAAGCUUGCAUAGUAUUUAGUUA | 1.27 ± 0.083 | 0.0446 ± 0.012
32 | UCGUCCUACAGCUUGCUUAGUAUUUAGUUA | 1.43 ± 0.047 | 0.0358 ± 0.0073
33 | UCCUGGAUCAGCUUGCAUAGUAUUUAGUA | 0.838 ± 0.043 | 0.0119 ± 0.0038
34 | UCGACCUACAGCUAGGAUAGUAUUUAGUUA | 1.29 ± 0.064 | 0.00874 ± 0.0021
35 | UGGACGUACAGCUUGCAUAGUAUUUUGUUA | 0.75 ± 0.055 | 0.052 ± 0.009
36 | UGGACCUACAGCUUGGAUAGUAUUUAGAAA | 0.342 ± 0.047 | 0.0107 ± 0.003
37 | AGGAGCUACAGCUUGCAUAGUAUUUAGUAA | 1.02 ± 0.092 | 0.0616 ± 0.012
38 | UCCUGCUACAGCUCUGCAUAGUAUUUAGUUA | 0.851 ± 0.058 | 0.0138 ± 0.003
39 | AGGACCGUACAGCUUGCAUAGUAUUUAGUUA | 1.16 ± 0.061 | 0.0943 ± 0.019
40 | UCCUGCUACAGCUAGCAUAGAAUUUAGUUA | 0.528 ± 0.048 | 0.0108 ± 0.0032
41 | AGGAGCUUCAGCUUGCAUAGUAUUUAGUUA | 1.48 ± 0.047 | 0.0864 ± 0.015
42 | UCCACCUACAGCUUGCAUAGUAUUUUCUAA | 0.361 ± 0.048 | –
43 | UCCUGCUACAGCUUGCAUAGUAUUUUAGUUA | 0.817 ± 0.067 | 0.0107 ± 0.0028
44 | UCGACCUUCAGCUUGCUUAGUAUUUAGUUA | 1.33 ± 0.05 | 0.0363 ± 0.0088
45 | UCCACCGACAGCUUGCAUAGUAUUUAGUUA | 1.04 ± 0.043 | 0.0616 ± 0.011
46 | ACGACCUACUGCUUGCAUAGUAUUUAGUUA | 1.51 ± 0.054 | 0.0792 ± 0.013
47 | UCGCCCUACAGCUUGCAUAGUAUUUAGUUA | 1.32 ± 0.055 | 0.0692 ± 0.011
48 | UGGACGUACAGCUUGCAUAGUAUUAAGUUA | 0.721 ± 0.069 | 0.0383 ± 0.0073
49 | UCGACCUACAGCAAGCAUAGUAUUUAGUUA | 1.4 ± 0.083 | 0.00748 ± 0.0028
50 | UCCUGGAUCAGCAUUGCAUAGUAUUUAGUUA | 0.875 ± 0.036 | 0.0165 ± 0.0047
51 | UCGACCUACAGUUUGCAUAGUAUUUAGUUA | 1.37 ± 0.054 | 0.0619 ± 0.0092
52 | UCCUGGAUCUAGCUUGCAUAGUAUUUAGUUA | 0.86 ± 0.04 | 0.0445 ± 0.011

Row | Sequence | pre-steady-state target cleavage rate [1] | pre-steady-state target cleavage rate [2]
53 | UGGACCUACAGCUUGCAUAGUAUUUCAGUUA | 0.468 ± 0.06 | 0.0318 ± 0.0065
54 | AGGGCCUACAGCUUGCAUAGUAUUUAGUUA | 1.39 ± 0.061 | 0.106 ± 0.023
55 | UCCUCCUACAGCGUGCAUAGUAUUUAGUUA | 1.4 ± 0.042 | 0.0379 ± 0.0072
56 | AGGACGUUCAGCUUGCAUAGUAUUUAGUUA | 1.35 ± 0.063 | 0.0669 ± 0.01
57 | UCCUGGAUGUGCUUGGAUAGUAUAUAGUUA | 0.0799 ± 0.017 | 0.0106 ± 0.0049
58 | AGCACCUACAGCUUGCAUACUAUUUAGUUA | 0.471 ± 0.099 | 0.00711 ± 0.0024
59 | UGGACCUACAGCUUGCAUACAAUUUAGUAA | 0.00447 ± 0.0027 | –
60 | UCCUGGUUCAGCUUGCAUAGUAUUUAGUUA | 0.972 ± 0.042 | 0.0721 ± 0.016
61 | UCCUGGAUGAGCUUGCAUGGUAUUUAGUUA | 0.743 ± 0.043 | 0.0817 ± 0.02
62 | UCGACCUACAGCUUGCUAGUAUUUAGUUA | 0.219 ± 0.061 | –
63 | AGGACGUACAGCUUGCUUAGUAUUUAGUUA | 1.31 ± 0.055 | 0.0487 ± 0.0095
64 | UGGACCUUCAGCUUGCAUAGUAUAUAGUUA | 1 ± 0.053 | 0.0376 ± 0.0085
65 | UCCGCCUACAGCUUGCAUAGUAUUUAGUUA | 1.23 ± 0.05 | 0.0714 ± 0.011
66 | AGGACUCUACAGCUUGCAUAGUAUUUAGUUA | 1.28 ± 0.069 | 0.0617 ± 0.011
67 | UCCUGGUACAGCUUACAUAGUAUUUAGUUA | 0.749 ± 0.056 | 0.0246 ± 0.0048
68 | AGGACCUACAGGUUCCAUAGUAUUUAGUUA | 0.659 ± 0.17 | –
69 | UCCUGGAUGAGCUUGCAAAGUAUUAAGUUA | 0.331 ± 0.035 | 0.00974 ± 0.0037
70 | UCAACCUACAGCUUGCAUAGUAUUUAGUUA | 1.43 ± 0.04 | 0.0646 ± 0.011
71 | UCCUGGUACAGCCUUGCAUAGUAUUUAGUUA | 0.594 ± 0.049 | 0.0422 ± 0.0091
72 | UCCUGGAUGAGCUUGCUUAGAAUUUAGUUA | 0.0359 ± 0.0063 | 0.00574 ± 0.0024
73 | UCCACCAACUGCUUGCAUAGUAUUUAGUUA | 0.828 ± 0.036 | 0.0532 ± 0.0097
74 | UCCUCCUACACCUUGCAUAGAAUUUAGUUA | 0.341 ± 0.082 | 0.00682 ± 0.0023
75 | UCCUGGAUCAGCUUGCAUAGUAUUAUGUAA | 0.0189 ± 0.0065 | 0.00377 ± 0.0026
76 | UCCACCAACAGCUUGGAUAGUAUUUAGUUA | 1.36 ± 0.056 | 0.0553 ± 0.01
77 | UCCUCCUACAGCUUGCGAUAGUAUUUAGUUA | 0.0601 ± 0.018 | –
78 | UCCUCCUACAGCUUGGAUAGUAUUUAGUAA | 0.707 ± 0.045 | 0.0186 ± 0.0033
